From PubChem BioAssay
L major viab = Leishmania major promastigote growth inhibition; Leishmania major promastigotes, resazurin fluorescence viability; inhibition, % at 10 µM; 200,000 tested, 9% active; AID 1063; in the data active = inhibition above about 50%;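 note: promastigotes grown with compound for 44 hours at 28 °C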
WT yeast gro inh = growth inhibition of WT yeast, mitochondrial fusion screen; mitochondrial fusion phenotypic screen, WT strain; inhibition, % at 10 µM; 190,000 tested, 2.1% active; AID 1362; in the data active = inhibition above about 58%; tested in S. cerevisiae
Arbovirus anti = arbovirus infection inhibition; arbovirus infection cell-based antiviral screen; inhibition, % at 10 µM; 200,000 tested, 0.37% active; in the data active = inhibition above about 30%
CHOP inhibitor = CHOP inhibition in unfolded protein response. inhibition, % at 10 µM. AID 2732. 220,000 tested, 3.8% active. CHO-K1 CHOP-promoter luciferase, tunicamycin-induced, 15-18 h;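 active = compounds that reduced the stress-induced luciferase reporter signal by more than about 70% of percent inhibition, limit read from the data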;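 note: 0% = tunicamycin plus vehicle and 100% = wells without tunicamycin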
Numbers without * were called inactive; · = no result given. Sampled rows, rich in hits. Any-hit rate of the full collection: about 12%.

SMILES	L major viab	WT yeast gro inh	Arbovirus anti	CHOP inhibitor
CCN1CCN(c2ccc(NC(=O)c3ccc4c(c3)OCO4)cc2)CC1	-3	64*	-9	-11
CN1CCC(N(C)C(=O)/C=C/c2cn(-c3ccccc3)nc2-c2cccs2)CC1	101*	9	-29	14
COc1ccc2c(=O)c3c(=O)n(-c4ccccc4)c(-c4ccc(C)cc4)nc3oc2c1	·	·	·	10
COCc1cc(=O)[nH]c(SCCS(=O)(=O)c2ccc(Cl)cc2Cl)n1	·	·	·	-11
FC(F)(F)c1cccc(N2CCN(CC3CC4C=CC3C4)CC2)c1 (centres undefined)	82*	9	-8	14
COc1ccc(-n2nc([N+](=O)[O-])c(=NCCc3ccc(OC)c(OC)c3)n2O)cc1	94*	5	-14	7
CCOC(=O)c1oc2cc(C)cc(C)c2c1C	·	·	·	28
COc1ccc(/C=C(\NC(=O)c2ccccc2)C(=O)OCC2CCCN3CCCCC23)cc1OC (centres undefined)	73*	-7	-3	-6
CCOC(=O)c1c(NC(=S)NC)sc2c1CC(C)(C)SC2	-8	5	-8	95*
CC(C)(NC(=O)c1cc(Cl)c2ccccc2c1O)C(=O)O	·	·	·	-2
Cc1cc(C)c(OCC(=O)Nc2ccccc2N2CCOCC2)c(C)c1	24	48	-3	79*
CC(C)c1ccc(S(=O)(=O)c2cn(Cc3ccc(F)cc3)c3cc4c(cc3c2=O)OCO4)cc1	98*	-3	1	12
O=C(NCc1ccc2[nH]c3c(c2c1)CCCC3)c1ccc(S(=O)(=O)N2CCOCC2)cc1	-1	4	-6	53
COc1ccc(NC(=O)c2oc3ccccc3c2NC(=O)COc2ccccc2OC)c(OC)c1	-1	64*	-18	4
Cc1nonc1-c1csc(N)n1	-3	5	6	-7
O=S(=O)(c1ccccc1C(F)(F)F)N1CCN(S(=O)(=O)c2ccccc2C(F)(F)F)CC1	-1	13	-3	16
O=C(c1ccccc1)c1cccc(NC(=O)c2ccco2)c1	97*	8	2	10
O=C(CN1C(=O)NC2(CCCCC2)C1=O)NC1CCCc2ccccc21 (centres undefined)	-8	-3	-7	11
COc1ccc(C(=O)N2CCN(C3CCN(Cc4ccccc4)CC3)CC2)cc1OC	15	16	0	2
COc1ccc(/C=N/Nc2nc(N3CCCC3)nc(N3CCCC3)n2)cc1	63*	7	12	8
O=C(CC1CCCCC1)N1CCCC(c2nc(-c3ccc(S(=O)(=O)N4CCCC4)cc3)no2)C1 (centres undefined)	55*	38	-16	46
COc1ccc(Nc2nnc(SCC(=O)c3cc(C)n(CC4CCCO4)c3C)s2)cc1 (centres undefined)	50*	-1	14	33
CCOC(=O)c1c(NC(=O)COc2cccc3c2CCN(CC)C3=O)sc2c1CCC2	59*	-14	4	78*
COc1ccc(/C(C)=N/NC(=O)Cn2nc([N+](=O)[O-])cc2C)cc1	·	·	·	-4
Cc1ccc([C@@H]2C[C@H]3CN(Cc4cccc(Cl)c4)C(=O)[C@]34CCCN24)o1	4	-4	-5	26
SMILES	L major viab	WT yeast gro inh	Arbovirus anti	CHOP inhibitor
Nc1ncnc2c1nc(Br)n2C1OC2COP(=O)(O)O[C@@H]2C1O (some centres undefined)	·	·	·	-15
Cc1oc(C)c2c(=O)ccc3c(c12)OC(N)=C(C#N)C3c1ccc(F)cc1 (centres undefined)	60*	-20	-2	28
COc1ccc(CC(=O)Nc2ccc(C(C)=O)cc2)cc1	-1	-2	8	-29
COC(=O)c1c(NC(=O)c2ccc(C)cc2)sc(Cc2ccccc2)c1C	-4	0	2	-14
Brc1ccc(Nc2nc(-c3cccnc3)cs2)cc1	26	38	6	32
COc1ccc(S(=O)(=O)Nc2nc3c(s2)CCCC3)cc1	-2	-19	26	-34
CC1(C)Cc2c(c(N3CCCC3)nc3sc4c(N5CCNCC5)ncnc4c23)CO1	·	·	·	-31
c1ccc2c(c1)[nH]c1c(N3CCCC3)ncnc12	58*	69*	15	·
O=C(CN(C1CC1)S(=O)(=O)c1ccc(S(=O)(=O)NC2CCCCC2)cc1)Nc1ccccc1	100*	15	-26	40
CC(C)CC(=O)NC(=S)Nc1ccc(S(=O)(=O)NC(C)(C)C)cc1	62*	8	3	42
Cc1ccc(-n2nc(C)c(C(=O)O)n2)c(C)c1	-8	20	1	-2
COc1ccccc1NC(=S)NC1CCCCCC1	48	59*	9	2
COc1cccc(/C=C2\C(=O)N(c3cccc(C)c3)C(=O)c3ccccc32)c1	73*	12	-6	-21
Cn1c(CNC(=O)c2ccc(Cl)cc2)nnc1SCC(=O)Nc1sc2c(c1C#N)CCCC2	-5	3	-6	91*
NC(=O)Cn1nc2sc3ccccc3n2c(=O)c1=O	·	·	·	6
O=C(NC1=NCCCCC1)c1cccc2ccccc12	-5	-20	15	-14
